The list is not random: actives were taken first. Their share in the collection is about 9.4%.
FLuc modulator – counter-screen for miR-21 project: firefly luciferase inhibitors or activators; 6.9% of 360,000 active; P08659; Potency, µM (series often up to 57.5 µM), for inactives: top-dose activity change, negative = inhibition, usual class: inhibitors; purified FLuc, Km substrates, luminescence inhibition; AID 588342;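 further: plate controls were vehicle for no effect and reference inhibitor for full effect; nearly all actives have a fitted effect of over 55% in size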
Target sequence (P08659 whole entry, looked up): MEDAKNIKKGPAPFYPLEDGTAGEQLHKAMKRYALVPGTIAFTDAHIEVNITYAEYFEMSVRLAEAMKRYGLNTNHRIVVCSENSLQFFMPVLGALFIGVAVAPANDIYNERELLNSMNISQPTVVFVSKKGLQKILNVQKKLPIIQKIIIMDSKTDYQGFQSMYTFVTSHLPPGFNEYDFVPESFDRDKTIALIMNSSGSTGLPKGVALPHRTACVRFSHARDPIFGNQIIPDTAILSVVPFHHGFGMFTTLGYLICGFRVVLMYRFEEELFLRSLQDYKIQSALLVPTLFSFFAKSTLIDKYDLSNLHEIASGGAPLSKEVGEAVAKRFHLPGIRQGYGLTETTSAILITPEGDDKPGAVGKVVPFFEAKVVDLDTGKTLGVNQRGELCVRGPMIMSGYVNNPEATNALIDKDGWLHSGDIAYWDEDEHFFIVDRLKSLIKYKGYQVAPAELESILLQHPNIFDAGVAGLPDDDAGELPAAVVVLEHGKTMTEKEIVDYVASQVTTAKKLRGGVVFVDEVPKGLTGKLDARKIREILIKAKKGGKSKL
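Purified P. pyralis luciferase, 10 nM final, with Km-level 10 uM D-luciferin and 10 uM ATP in 50 mM Tris acetate pH 7.5, 10 mM Mg acetate, 0.01% Tween-20, 0.05% BSA; 6-point qHTS titration about 60 µM downward; luminescence read.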
ELG1 genotox – genotoxicity induction in ELG1-luciferase HEK293T cells; HEK293T ELG1-luciferase reporter, luminescence, 16 h; 1.3% of 330,000 active; Potency, µM (doses to about 46 µM), without a hit: at the highest dose activity change, positive = activation, hits mostly activators; further: % of control where 0% means no effect; nearly all actives have a fitted effect of over 60% in size
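Genotoxicity was scored as increased ELG1-luciferase reporter signal, measured by ONE-Glo luminescence (30 min, room temperature). Compound or vehicle exposure of the HEK293T reporter cells lasted 16 hr at 37°C.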
Rab9 prom act – Rab9 promoter activation | 2.8% of 320,000 active | Potency, µM (doses to about 9.22 µM), inactives show top-dose activation, negative = inhibition, hits mostly activators | Huh7 Rab9 promoter-luciferase reporter, luminescence, 24 h | AID 485297; further: % of control where 0% means no effect; nearly all actives have a fitted effect of over 60% in size
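Luminescence read-out: Huh7 cells stably expressing Rab9-luciferase, treated 24 h with compound at 37 °C, then lysed with luciferase reagent for 10 min at ambient before reading.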
NPC1 prom act – NPC1 promoter activation; Huh7 NPC1 promoter luciferase reporter, 24 h; 2.4% of 320,000 active; Potency, µM (highest dose often 9.22 µM), without a hit: top-dose activation, hits mostly activators; AID 485313; further: % of control where 0% means no effect; nearly all actives have a fitted effect of over 60% in size
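Stable NPC1-promoter luciferase Huh7 line; cpd (DMSO) 24 h, 37 °C, 5% CO2; Amplite luciferase reagent 10 min RT; luminescence readout. qHTS format.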
SMN2 splice up – SMN2 splice variant enhancement. AID 1458. Potency, µM (doses to about 46.1 µM), for the others: at the top dose activity change, positive = activation, hits mostly activators. HEK293 SMN2-luciferase splicing reporter, luminescence, 30-36 h. 2.8% of 210,000 active; further: % of control where 0% means no effect; nearly all actives have a fitted effect of over 55% in size
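HEK293 cells carry an SMN2 […]–luciferase reporter in which exon 7 inclusion puts luciferase in frame. Cells were plated 10-12 h before compound addition, then incubated 30-36 h at 37C. ONE-Glo luminescence was read; sodium butyrate at 4.5 mM final served as control.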
ELG1 DNA repair – inhibitors of ELG1-dependent DNA repair in HEK293T cells. 2.3% of 330,000 active. Potency, µM (highest dose often 46.1 µM), for the others: at the highest dose activity change, negative = inhibition, hits mostly inhibitors. HEK293T ELG1-luciferase reporter, luminescence, 16 h; DNA damage induced by 5-fluorouridine. AID 504467; further: on the % scale 0 is the no-effect control and ±100 the full control effect; nearly all actives have a fitted effect of over 55% in size
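HEK293T cells expressing luciferase-tagged ELG1 (2,000/well) received 5-Fluorouridine plus compound or DMSO for 16 hr at 37 °C. Luciferase was read by ONE-Glo luminescence after 30 min at room temperature.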
An asterisk follows results filed as active; ? = inconclusive; nt = not tested or not shown. The call rests on the fitted dose curve; in most records, active means well fitted curve in the direction sought with a large enough effect; inconclusive means small, poorly fitted or top-dose-only effect, or another doubt; inactive means no such curve, though single readings can be large; an effect the other way counts as inactive or inconclusive. Potency means the concentration at half of the fitted maximal effect.

SMILES | FLuc modulator | ELG1 genotox | Rab9 prom act | NPC1 prom act | SMN2 splice up | ELG1 DNA repair
Cc1ccc(C(=O)Nc2scc(-c3ccccc3)c2C(=O)O)o1 | 15.1µM* | 6.5% | 3.2% | -1.1% | 4.2% | ?
COc1cccc(-c2nc3sc4c(c3c(=O)[nH]2)CCCCC4)c1 | 0.151µM* | ? | ? | ? | 0.891µM* | ?
Oc1c(C(Nc2nc3ccccc3s2)c2ccco2)ccc2cccnc12 (stereo unspecified) | 15.1µM* | 18.4µM* | 4.4% | -1.5% | -99.1% | ?
O=C(CN1C(=O)CCSc2ccccc21)Nc1ccc(C(F)(F)F)cc1 | -9.2% | nt | nt | nt | -26.5% | nt
Cc1ccc(/C=N/NC(=O)c2ccc(N(C)S(=O)(=O)c3ccccc3)cc2)cc1 | 8.49µM* | -37.9% | -0.5% | -1.0% | nt | ?
CCOc1ccc(NC(=O)c2cc(S(=O)(=O)N3CCc4ccccc43)ccc2F)cc1 | -4.6% | nt | nt | nt | nt | nt
C=CCN(c1ccc(C(=O)Nc2ccc3c(c2)OCO3)cc1)S(C)(=O)=O | ? | -3.2% | -2.0% | 3.7% | nt | 13µM*
CCc1ccc(N=C2N=C(N)c3ccccc32)cc1 | 2.69µM* | ? | 28.8% | -2.8% | ? | ?
O=C(Nc1cccnc1)c1cc(-c2cc(Cl)ccc2O)n[nH]1 | 2.39µM* | 16.5% | ? | 2.82µM* | nt | ?
Cn1nccc1C(=O)N/N=C/c1cccnc1 | -15.3% | -0.5% | -4.9% | 0.6% | nt | 0.0%
COc1ccc(-c2cc(-c3cc(C)ccc3O)[nH]n2)cc1 | 12µM* | ? | -35.7% | -22.9% | nt | ?
C=CCn1cc(C(=O)NCC2CCCO2)c(=O)c2cc(S(=O)(=O)N3CCCCCC3)ccc21 (stereo unspecified) | 1.0% | -1.4% | 1.5% | -3.5% | -14.8% | 10.3µM*
Cc1cc(C)cc(NC(=O)Nc2ccc3nc(N4CCN(C)CC4)cc(C)c3c2)c1 | -19.7% | nt | nt | nt | nt | nt
Cc1cc(C(=O)NCc2ccco2)on1 | 9.7% | -0.9% | 6.4% | -0.2% | -1.6% | -2.9%
Cc1cccc(-n2ccnc2SCC(=O)Nc2nccs2)c1C | -1.2% | -2.7% | 2.0% | 0.0% | -40.6% | ?
COc1ccc(NC(=O)c2ccco2)cc1NC(=O)c1ccco1 | -2.9% | -0.8% | 0.3% | 7.4% | -13.6% | 2.3%
Cc1ccc(NC(=O)CSc2nnc3[nH]c(=O)cc(-c4ccccc4)n23)cc1Cl | 0.675µM* | nt | nt | nt | nt | nt
COc1ccc(OCCCCn2c(C3CC(=O)N(c4cccc(Cl)c4)C3)nc3ccccc32)cc1 (stereo unspecified) | -0.7% | nt | nt | nt | -31.7% | nt
Cc1ccc(C)c(NC(=O)c2cc(-c3cc(C)c(C)cc3O)n[nH]2)c1 | ? | ? | 3.55µM* | ? | nt | ?
C=CCc1ccc(OCc2ccc(C(=O)Nc3ccc(NC(C)=O)cc3)o2)c(OC)c1 | ? | 11.7% | 0.398µM* | 1.12µM* | 2.82µM* | ?
COc1ccc(CCNc2nc(=S)[nH]c3cc(OC)c(OC)cc23)cc1OC | -0.9% | -6.6% | -13.1% | -12.9% | nt | -3.5%
COc1ccc(/C=N\NC(=O)C2COc3ccccc3O2)cc1O (stereo unspecified) | 23.9µM* | 6.8% | -3.1% | -0.7% | nt | ?
CCN(CC)c1ccc(/C=N/Nc2nc3ccccc3[nH]2)cc1 | 6.01µM* | ? | ? | 24.1% | -92.1% | ?
COc1c(Cl)cc(Cl)cc1/C=N/NC(=O)c1nnn(-c2nonc2N)c1CN1CCC(C)CC1 | 4.3% | 2.8% | 2.4% | -0.5% | nt | 3.5%
O=C(NC(=S)Nc1cccnc1)c1cc2ccccc2o1 | 6.75µM* | ? | 26.0% | 22.4% | nt | ?
SMILES | FLuc modulator | ELG1 genotox | Rab9 prom act | NPC1 prom act | SMN2 splice up | ELG1 DNA repair
CC(C)C(=O)Nc1cccc(-c2nc3ccccc3c(=O)o2)c1 | ? | 2.7% | 0.7% | -0.7% | -2.6% | -1.9%
CCOc1ccccc1-c1cc(C(=O)N/N=C/c2ccc3c(c2)OCO3)c2ccccc2n1 | -15.8% | 2.3% | 1.9% | 0.6% | 28.7% | ?
O=C(Cc1ccccn1)c1ccccc1 | -18.2% | -0.2% | 13.1% | 3.8% | nt | ?
N#Cc1nc(COc2cccc(Cl)c2)oc1NCCc1ccccc1 | -11.9% | nt | nt | nt | -6.0% | nt
Cc1cc(NC(=O)c2cc(-c3ccc(C)c(C)c3)nc3ccccc23)no1 | 4.78µM* | -8.9% | -1.2% | 0.9% | 5.4% | ?
COc1ccc(-c2cc(C(=O)NCCc3ccccc3)c3cc(C(C)C)ccc3n2)cc1 | -13.2% | nt | nt | nt | nt | nt
Cc1c(C(=O)Nc2cc(F)ccc2F)sc2nc3n(c(=O)c12)CCCCC3 | -7.3% | 16.4µM* | 1.58µM* | 2.82µM* | nt | ?
C=CCN1C(=O)S/C(=C\c2ccc(N3CCOCC3)cc2C)C1=O | 6.01µM* | ? | 3.55µM* | ? | nt | ?
COc1ccc(C(C)=O)cc1COC(=O)c1cnc(C)cn1 | -1.9% | 2.3% | -3.4% | -3.6% | 2.24µM* | -18.4%
O=C(Nc1cccc(Cn2cccn2)c1)c1cc2c(s1)CCCC2 | ? | ? | 0.355µM* | 0.112µM* | ? | ?
COC(=O)c1ccc(Cl)cc1NC(=O)N1CC=C(c2c[nH]c3ccccc23)CC1 | -12.8% | nt | nt | nt | nt | nt
Cc1ccc(CNC(=O)Cc2c(C)c3c(cc(C)c4c(C)coc43)oc2=O)cc1 | -7.2% | nt | nt | nt | 4.6% | nt
O=C(Nc1ccc(F)cc1)N(Cc1ccco1)Cc1cc2cc3c(cc2[nH]c1=O)OCO3 | 1.6% | -16.9% | -1.9% | -4.2% | -64.6% | 23.1µM*
Cc1cc(C(=O)N/N=C/c2cccc([N+](=O)[O-])c2)c(C)o1 | ? | 11.6% | 27.0% | 18.1% | -6.9% | 21.7%
COc1ccc(N(CC(=O)NCCSc2ccccn2)S(=O)(=O)c2ccccc2)c(OC)c1 | -0.4% | -23.3% | -2.9% | -6.9% | nt | -4.6%
c1ccc(CCSc2nccn2-c2ccccc2)cc1 | 3.38µM* | ? | 3.16µM* | 2.82µM* | 20µM* | ?
Cc1ccccc1-c1nnc(SCC(=O)N2CCCc3ccccc32)o1 | ? | nt | nt | nt | -11.3% | nt
O=C(c1cccc(F)c1)N1CCC2(CCN(Cc3ccccc3)CC2)CC1 | nt | nt | nt | nt | 0.6% | nt
CCOC(=O)c1ccc2nc(C)cc(Nc3ccc(OC(C)C)cc3)c2c1 | 4.3% | nt | nt | nt | -23.2% | nt
CCNC(=O)CC1C(=O)N(c2cccc(OC)c2)C(=O)N1Cc1ccc(OC)c(OC)c1 (stereo unspecified) | -0.4% | nt | nt | nt | 0.6% | nt
CCCCn1c(=O)[nH]c(=O)c2c1nc(-c1ccsc1)n2Cc1ccccc1 | 1.4% | -7.0% | -12.6% | -3.2% | ? | 18.4µM*
Cc1nnc2c3ccccc3nc(N3CCN(c4ccccc4)CC3)n12 | -1.4% | nt | nt | nt | -18.4% | nt

From PubChem BioAssay
